Assays:
Details in all cases: concentration: 1 μM, replicates: in singlicate; n = 1
[1] = tested on: PIP5K1A
[2] = tested on: PIP5K1C
[3] = tested on: PIP5K2B
[4] = tested on: T1, PIP5K2C
T1 construct: gene PIP4K2C

[5] = tested on: T2, PKAC-alpha
T2 construct: gene PRKACA

[6] = tested on: T3, PKAC-beta
T3 construct: gene PRKACB

[7] = tested on: PKMYT1
[8] = tested on: PKN1
[9] = tested on: PKN2
[10] = tested on: PLK1
[11] = tested on: PLK2
[12] = tested on: PLK3
[13] = tested on: PLK4
[14] = tested on: PRKCD
[15] = tested on: PRKCE
[16] = tested on: PRKCH
[17] = tested on: PRKCI
[18] = tested on: PRKCQ
[19] = tested on: PRKD1
[20] = tested on: PRKD2
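Also: KINOMEscan kinase panel screen.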

SMILES | %Inh [1] [%] | %Inh [2] [%] | %Inh [3] [%] | %Inh [4] [%] | %Inh [5] [%] | %Inh [6] [%] | %Inh [7] [%] | %Inh [8] [%] | %Inh [9] [%] | %Inh [10] [%] | %Inh [11] [%] | %Inh [12] [%] | %Inh [13] [%] | %Inh [14] [%] | %Inh [15] [%] | %Inh [16] [%] | %Inh [17] [%] | %Inh [18] [%] | %Inh [19] [%] | %Inh [20] [%]
O=c1[nH]cc(-c2ccc(N3CCOCC3)cc2)c2sc(-c3cn[nH]c3)cc12 [GSK2276055] | 0 | 24 | 1 | 0 | 0 | 0 | 0 | 15 | 0 | 7 | 18 | 0 | 17 | 0 | 0 | 0 | 17 | 21 | 0 | 30
Cl.c1ccc(-c2ccc3c(Nc4ccc5[nH]ncc5c4)ccnc3c2)nc1 [GW440137] | 18 | 30 | 0 | 55 | 0 | 0 | 0 | 15 | 0 | 0 | 0 | 0 | 7 | 4 | 5 | 0 | 17 | 0 | 3 | 12
CN(c1ccc(NC(=O)Nc2cc(C(F)(F)F)ccc2F)cc1)c1ccnc(Nc2ccc(S(N)(=O)=O)cc2)n1 [GW809893] | 10 | 14 | 0 | 94.6 | 18 | 18 | 1 | 0 | 8 | 3 | 54 | 56 | 97.6 | 0 | 0 | 0 | 29 | 9 | 0 | 10
Clc1ccc(-c2nn3ncccc3c2-c2ccnc(Nc3ccc4c(c3)OCCO4)n2)cc1 [GW829116] | 17 | 0 | 0 | 43 | 24 | 0 | 2 | 0 | 0 | 0 | 0 | 7 | 2 | 0 | 1 | 0 | 0 | 22 | 0 | 1
Cc1ccc(F)c(C(=O)Nc2cccc(-c3nn4ccccc4c3-c3ccnc(Nc4cccc(F)c4)n3)c2)c1F [GSK361061] | 0 | 6 | 15 | 0 | 13 | 29 | 17 | 0 | 17 | 19 | 3 | 9 | 10 | 25 | 2 | 25 | 0 | 27 | 14 | 12
CC(=O)N1CCN(c2ccc(Nc3nccc(-c4sc(C(C)C)nc4-c4cccc(NS(=O)(=O)c5cccc(Cl)c5)c4)n3)cn2)CC1 [GSK1660437] | 0 | 15 | 15 | 66 | 0 | 6 | 0 | 57 | 12 | 0 | 5 | 0 | 99.8 | 1 | 0 | 19 | 13 | 13 | 89 | 95.3
CC(C)c1nc(-c2cccc(NS(=O)(=O)c3c(F)cccc3F)c2F)c(-c2ccnc(Nc3ccc(N4CCOCC4)nc3)n2)s1 [GSK2008607] | 0 | 45 | 0 | 87 | 0 | 0 | 24 | 6 | 0 | 0 | 0 | 4 | 100 | 0 | 0 | 22 | 36 | 18 | 93.8 | 99.2
Nc1ncnc2c1nc(-c1ccccc1)n2-c1ccccc1 [SKF-97293] | 13 | 0 | 19 | 0 | 7 | 17 | 18 | 20 | 4 | 68 | 38 | 16 | 26 | 14 | 35 | 9 | 13 | 0 | 5 | 0
COCCOCCOc1cc2ncc3c4ccc(C#N)cc4[nH]c3c2cc1OC | 36 | 63 | 74 | 60 | 0 | 0 | 28 | 17 | 63 | 0 | 0 | 0 | 13 | 0 | 11 | 0 | 33 | 35 | 0 | 0
